Assay outcomes from PubChem.
Compounds with a hit are over-represented: about 0.68% of the library has one in this group of screens.
RN4220 kill = S. aureus RN4220 growth inhibition; OD600, 16 h; inhibition, % (test concentration not listed); actives 0.33% (n = 330,000); in the data active means inhibition above about 85%;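 further: plate controls were untreated cells for no effect and reference antibiotic for full effect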
ugtP null kill = growth inhibition of S. aureus ugtP deletion strain; growth inhibition, % (test concentration not listed); S. aureus RN4220 ugtP deletion, OD600 growth, 16 h; actives 0.54% (n = 330,000); in the data active means growth inhibition above about 68%;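 further: plate controls were untreated wells for no effect and antibiotic for full effect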
Mtb hypoxia inh = reduces hypoxia-regulated biosensor signal in M. tuberculosis; actives 0.1% (n = 300,000); fluorescence inhibition, % (concentration not given with the values); M. tuberculosis hypoxia-regulated fluorescent reporter, fluorescence; in the data active means fluorescence inhibition mostly above about 23%, no sharp cut-off; inactive means mostly below about 17%
An asterisk follows results filed as active; ! = not confirmed by another sample.

Screening COc1cccc(CSc2nc3ccccc3cc2C=O)c1 returned RN4220 kill -6 and ugtP null kill 98*.
`CC(=O)N1CCN(c2ccc(NC(=O)c3ccco3)cc2Cl)CC1` gave RN4220 kill -1, ugtP null kill 1 and Mtb hypoxia inh -2.
Cc1ccc(C=NNc2ccc(F)cc2)s1 was read as RN4220 kill 3, ugtP null kill -4 and Mtb hypoxia inh 4.
Screening S=c1[nH]nc(-c2cc(-c3ccccc3)n[nH]2)n1N=Cc1ccc(Br)s1 returned RN4220 kill -20, ugtP null kill -14 and Mtb hypoxia inh 0.
`CC(=O)O/C(=C1\CC2C3CC=C4CC(OC(C)=O)CCC4(C)C3CCC2(C)C1=O)C(F)(F)F` (stereo not given) gave RN4220 kill 100*, ugtP null kill 100* and Mtb hypoxia inh 16.
For O=C(c1ccc(O)c(Br)c1)c1cc(Br)ccc1O the results were RN4220 kill 77, ugtP null kill 84* and Mtb hypoxia inh 2.
CC1CCCN(C2=NC(=O)C(=Cc3cn(-c4ccccc4)nc3-c3cccc(S(=O)(=O)N(C)C)c3)S2)C1 (stereo not given) was read as RN4220 kill 7, ugtP null kill -9 and Mtb hypoxia inh -2.
O=C(O)C(Cc1ccccc1)N1C(=O)c2c(Cl)c(Cl)c(Cl)c(Cl)c2C1=O (stereo not given) was read as RN4220 kill 39, ugtP null kill 86*! and Mtb hypoxia inh 3.
`Cc1cc2ncn(N=Cc3ccc([N+](=O)[O-])o3)c2cc1C` gave RN4220 kill 100*, ugtP null kill 101* and Mtb hypoxia inh 9.
Screening O=C(Nc1ccc(OC(F)F)c(Cl)c1)Nc1ccc2c(c1)OCO2 returned RN4220 kill -4, ugtP null kill -41 and Mtb hypoxia inh -11.
For CS(=O)(=O)c1ccc(C(O)C(CO)NC(=O)C(Cl)Cl)cc1 (stereo not given) the results were RN4220 kill 44, ugtP null kill 70 and Mtb hypoxia inh 80*.
For Oc1ccccc1N=Cc1ccc[nH]1 the results were RN4220 kill 12, ugtP null kill -1 and Mtb hypoxia inh 81*.
Screening COc1ccc2nc(-n3c(C)ccc3C)sc2c1 returned RN4220 kill 12, ugtP null kill 30 and Mtb hypoxia inh -5.
`O=C(Nc1ccccc1)Nc1ccncc1` gave RN4220 kill 1, ugtP null kill 3 and Mtb hypoxia inh 1.
O=c1[nH]sc2ccccc12 was read as RN4220 kill -2, ugtP null kill 11 and Mtb hypoxia inh -1.
For CCC(C)C1CN(C(CN2CCCC2CN2C(N)=NCC2Cc2ccccc2)C(C)C)C(=N)N1CCCC1CCCC1 (stereo not given) the results were RN4220 kill 100* and ugtP null kill 100*.
CC1CN(C(C)CO)C(=O)Cc2cc(NC(=O)C3CCCCC3)ccc2OC1CN(C)S(=O)(=O)c1ccccc1 (stereo not given) was read as RN4220 kill 2, ugtP null kill 3 and Mtb hypoxia inh 2.
`Oc1ccc(-c2csc(-c3c[nH]c4ccccc34)n2)c(O)c1` gave RN4220 kill -3, ugtP null kill -37 and Mtb hypoxia inh 0.
Screening C=CCOC(=O)C1=CC(c2ccc3c(c2)OCO3)CC(OCc2ccc(CO)cc2)O1 (stereo not given) returned RN4220 kill 4, ugtP null kill 2 and Mtb hypoxia inh 5.
`COC(=O)[C@@]12CCCN1C(c1ccc(-c3ccc(F)cc3)c(OC)c1)C1C(=O)N(C)C(=O)C12` (stereo not given in full) gave RN4220 kill 1, ugtP null kill -6 and Mtb hypoxia inh -2.
For COC(=O)CN1C(=O)C2C(C3CC3)N3C(=O)CN(CCO)C(=O)[C@@]3(Cc3ccccc3)C2C1=O (stereo not given in full) the results were RN4220 kill 5, ugtP null kill 4 and Mtb hypoxia inh 5.
CC=C(C)C(=O)OC1Cc2c(ccc3ccc(=O)oc23)OC1(C)C (stereo not given) was read as RN4220 kill 2, ugtP null kill -11 and Mtb hypoxia inh 10.
For CCCCCCCCCn1ccc(=N)cc1 the results were RN4220 kill -1, ugtP null kill 100* and Mtb hypoxia inh 13.
`NC(=O)C1CC2(CC(c3cccc(NC(=O)COc4ccc(Cl)cc4)c3)=NO2)CN1C(=O)c1ccc(Cl)cc1` (stereo not given) gave RN4220 kill 5, ugtP null kill 2 and Mtb hypoxia inh -3.
`CC1(c2ccccc2)CC(C)(C)N2C(=O)C(=C3SC(=S)NC3=O)c3cccc1c32` (stereo not given) gave RN4220 kill 100*, ugtP null kill 100* and Mtb hypoxia inh 5.
Screening Oc1[nH]c2ccc(Br)cc2c1N=NC(=S)N1CCOCC1 returned RN4220 kill 24, ugtP null kill 37 and Mtb hypoxia inh 39*.
CC=NNC(=O)c1cc(Br)ccc1O was read as RN4220 kill 7, ugtP null kill 1 and Mtb hypoxia inh 2.
For c1ccc(CCc2cn(CC3CCC(C4CCC(Cn5cc(CCc6ccccc6)nn5)O4)O3)nn2)cc1 (stereo not given) the results were RN4220 kill 2, ugtP null kill 2 and Mtb hypoxia inh -1.
For C#CCOCCOCCOCCNc1nc(N2CCOCC2)nc(N2CCN(C(=O)C(CC(N)=O)n3cc(C(N)C(C)CC)nn3)CC2)n1 (stereo not given) the results were RN4220 kill 7, ugtP null kill 2 and Mtb hypoxia inh 7.
C#CCOCCOCCOCCNc1nc(N2CCN(C(=O)C(C(C)CC)n3cc(CCCCN)nn3)CC2)nc(N2CCN(C(=O)C(C(C)CC)n3cc(CCCN=C(N)N)nn3)CC2)n1 (stereo not given) was read as RN4220 kill -1, ugtP null kill 1 and Mtb hypoxia inh -4.
Screening O=C(NCCNCCO)C1(C(F)(F)F)CC(=CCc2ccccc2)CCCO1 (stereo not given) returned RN4220 kill 4, ugtP null kill 3 and Mtb hypoxia inh 5.
`O=C(COc1ccccc1)NC1C(=O)N2C(C(=O)O)=C(Cl)CSC12` (stereo not given) gave RN4220 kill 101* and ugtP null kill 101*.
For CC(C)(C)OC(=O)NN=C(c1ccc(O)cc1)c1ccc(O)cc1 the results were RN4220 kill 99*, ugtP null kill 99* and Mtb hypoxia inh 11.
Screening CCN1CCN(C(=O)C=Cc2ccccc2[N+](=O)[O-])CC1 returned RN4220 kill 11, ugtP null kill 0 and Mtb hypoxia inh -4.
COC(=O)C1CCCN1C(=O)C(NC(=O)OC(C)(C)C)C(C)C (stereo not given) was read as RN4220 kill 4, ugtP null kill 0 and Mtb hypoxia inh -7.
Screening Cc1cc(C)n(N=Cc2cc([N+](=O)[O-])ccc2O)c(=O)c1 returned RN4220 kill 89*, ugtP null kill 76 and Mtb hypoxia inh -2.
For Cc1ccc(-n2c(-c3ccc(Br)cc3)c[n+]3c2CCc2ccc4cccnc4c2-3)cc1 the results were RN4220 kill 99* and ugtP null kill 90.
CC(N)=Nc1ccc([N+](=O)[O-])cc1 was read as RN4220 kill 1, ugtP null kill 2 and Mtb hypoxia inh -15.
Screening Cc1ccc(C(=O)NNC(=O)CSc2nnc3c(n2)[nH]c2ccc(C)cc23)cc1 returned RN4220 kill 5, ugtP null kill -5 and Mtb hypoxia inh 6.
COc1cc(C(=O)NC(=S)Nc2ccccc2N2CCCC2)cc(OC)c1OC was read as RN4220 kill 0, ugtP null kill -9 and Mtb hypoxia inh -9.
Screening O=C(c1ccc(CS(=O)Cc2ccc(Cl)cc2)o1)N1CCN(c2ccc(F)cc2)CC1 (stereo not given) returned RN4220 kill -4, ugtP null kill 90* and Mtb hypoxia inh 7.
`Cc1ccc(NN=C(C#N)C(N)=S)c(C)c1` gave RN4220 kill -1, ugtP null kill -14 and Mtb hypoxia inh 5.
